# Source: PubChem BioAssay AID485364 (National Center for Advancing Translational Sciences (NCATS), 2010)
# In all, about 360,000 compounds went through this assay and about 11,000 (3.1%) were called active. Inconclusive results (about 4%) are left out. The full list was thinned out, with actives kept by preference. Values without a mark were called inactive. The call rests on the fitted dose curve; in most records, active means well fitted inhibition curve with a large enough effect; inconclusive means small, poorly fitted or top-dose-only effect; inactive means no such curve, though single readings can be large or run the other way.
# Target: Schistosoma mansoni thioredoxin glutathione reductase (TGR) (UniProt Q962Y6)
# Test: qHTS Assay for the Inhibitors of Schistosoma Mansoni Peroxiredoxins; further: nearly all actives have a fitted effect of over 60% in size
# Conditions: purified TGR, DTNB reduction, TNB absorbance 405 nm; series mostly up to 114 µM; activity change, negative = inhibition: at the top concentration
# Text: Schistosomiasis is a major neglected tropical disease that currently affects over 200 million. It is caused by different species of flatworms, such as Schistosoma mansoni. Over the last century, drugs to treat the disease have evolved from potassium antimonyl tartrate, artemisinin, oxamniquine, to praziquantel, with praziquantel remaining the universally-used single drug of choice over the past three decades. However, transmission rates have changed little with praziquantel, and there is evidence for the development of drug resistant parasites. Because there is currently no suitable alternative therapy available, there is an urgent need to identify new targets and drugs for schistosomiasis treatment. Thioredoxin glutathione reductase (TGR), one uniquely positioned S. mansoni enzyme, has been identified as a major component of the worms' distinct and compressed antioxidant "firewall". TGR is a multifunctional enzyme that catalyzes the interconversion between reduced and oxidized forms of both glutathione (GSH) and thioredoxins, thus making it an attractive new antiparasitic target. Recently, a quantitative high-throughput screen of the NIH Molecular Libraries Small Molecule Repository (MLSMR, ~71K at the time of the screen in 2007) was performed using an assay that targeted both TGR and peroxiredoxin2 (Prx2, an H2O2-reducing enzymatic component of the S. mansoni redox "firewall") by following the decrease of NADPH fluorescence. […] Additional mechanistic link between exogenous NO donation and parasitic injury for the oxadiazole-2-oxide class of compounds was also expanded and better defined. Although the screen addressed both TGR and Prx2, the assay required post-screen target deconvolution for further characterization of the actives. In addition, the fluorescence assay was also subject to fluorescence interference from compound library members. We have developed a 1536-well-based kinetic HTS assay to address TGR alone. The assay followed the reduction of 5, 5'-dithiobis (2-nitrobenzoic acid) (DTNB) (Ellman's reagent) by NADPH and measured the increase in absorbance at 412 nm of the reaction product, TNB. […] This assay format can be used to screen the current MLSMR collection (with >300K compounds available) to find novel TGR inhibitors. Furoxan is a good choice to serve as a positive control in the primary HTS assay.
# Three microliters of reagents (100 uM NADPH and 20 nM TGR or 100 uM NADPH as no-enzyme control) were dispensed into 1,536-well black clear-bottomed plates. Compounds (23 nL) were transferred via Kalypsys pin tool equipped with 1536-pin array (10 nL slotted pins, V&P Scientific, San Diego, CA). The plates were then be incubated for 15 min at room temperature, and 1 uL aliquot of 500 uM NADPH were added, immediately followed by a 1 uL aliquot of 15 mM DTNB to start the reaction. The plate was transferred to a ViewLux high-throughput CCD imager (Perkin-Elmer, Wellesley, MA) where kinetic measurements of the TNB absorbance were acquired using a 405 excitation filter. Throughout the screen, reagent bottles and all liquid lines were made light-tight to minimize reagent degradation. All screening operations were performed on a fully integrated robotic system (Kalypsys, San Diego, CA) containing one RX-130 and two RX-90 anthropomorphic robotic arms (Staubli, Duncan, SC). Library plates were screened starting from the lowest and proceeding to the highest concentration, and a "double-dipping" step of the highest concentration was required to access higher concentrations of compounds. Vehicle-only plates, with DMSO being pin-transferred to the entire column 5-48 compound area, were inserted uniformly at the beginning and the end of each library in order to monitor for and record any shifts in the background, which can be affected by reagent dispensers or loss in enzyme activity overtime. […]
# On the % scale 0 is the no-effect control and ±100 the full control effect; potency means the concentration at half of the fitted maximal effect.
Compound,"activity change, negative = inhibition [%]",Potency
O=C(COc1ccc(Cl)cc1)N(Cc1ccco1)Cc1ccco1,-16,
O=C(Nc1ccccc1-c1ccccc1)c1cccs1,-1.38,
CC1CN(S(=O)(=O)c2ccc(C(=O)Nc3sccc3C(N)=O)cc2)CC(C)O1 (stereo not given),-7.24,
CCNC(=S)N1CCN(CCN=CC2=C(O)CC(C)(C)CC2=O)CC1,-20.2,
C=CCNC(=O)/C(=C\c1cccc([N+](=O)[O-])c1)NC(=O)c1ccccc1,-3.16,
CCOCCCNC(=O)c1c(NC(=O)c2nc(SC)ncc2Cl)sc2c1CCCC2,4.43,
COc1ccc(CNC(=O)CSc2nc3ccccc3nc2Cc2ccccc2)cc1,8.87,
CCC(CC)NC(=O)/C=C/c1cccc([N+](=O)[O-])c1,-7.28,
CCCNC(=O)NCc1ccc(N2CCCC2=O)cc1,2.65,
Cc1ccc(NC(=O)c2ccc3[nH]c(C)cc(=O)c3c2)c(C)c1,0.821,
Cc1ccc(C)n1-c1nnc(N2CCC(C(=O)NCc3ccccc3Cl)CC2)s1,-21.1,
Cc1cccc(C(=O)Nc2ccc(-c3nc4ncccc4o3)cc2C)c1,14.9,
O=C(NCCc1ccccc1)c1ccc2c(c1)N(Cc1ccc(F)cc1)C(=O)c1ccccc1S2(=O)=O,-1.62,
Cc1ccc(NC2=C(c3ccc(C(F)(F)F)cc3)C(=O)c3ccccc32)cc1F,1.74,
O=C(CCn1ccc2cc(S(=O)(=O)N3CCCC3)ccc21)NCc1cccc(Cl)c1,-5.15,
CCOc1cccc(C(=O)Nc2nnc(S(=O)(=O)N(C)c3ccc(C)cc3)s2)c1,2.45,
COc1ccc(/C=C(\C#N)C(=O)OCC(=O)N(C)C2CCS(=O)(=O)C2)cc1 (stereo not given),-0.0993,
COc1ccc(OCCCn2cccc2/C=C2/C(=N)N3OC(C)=CC3=NC2=O)cc1,6.24,
COCCN1C(=O)C(=O)/C(=C(/O)c2ccc(S(=O)(=O)N3CCOCC3)cc2)C1c1ccc(O)c(OC)c1 (stereo not given),-15.2,
COc1ccc2c(Sc3ccc(C)cc3)c(C(=O)NC(C)c3ccccc3)[nH]c2c1 (stereo not given),5.33,
O=c1n(Cc2cccc(C(F)(F)F)c2)c2ccccc2c2nc(-c3ccccc3)nn12,8.09,
Fc1cccc(-n2ncc3c2ncn2nc(-c4ccccc4Cl)nc32)c1,-1.22,
COc1ccc(N2C(=O)/C(=C/c3ccco3)C(=O)NC2=S)cc1,,14.1 µM (active)
CCc1ccc(CN(C)C(=O)CCc2nnc(-c3ccc(-c4ccccc4)cc3)o2)nc1,,35.5 µM (active)
Cc1csc2nc(COC(=O)c3ccc(NC(=O)COc4ccccc4F)cc3)cc(=O)n12,2.87,

Compound,"activity change, negative = inhibition [%]",Potency
O=C(CCl)N(Cc1cccc([N+](=O)[O-])c1)c1cccc(Cl)c1,,2.51 µM (active)
O=C(/C=C/c1ccco1)Nc1cccc(-c2nc3ccccc3[nH]2)c1,,14.1 µM (active)
CC(C)c1ccc(O)c(CN2CCN(c3ccccc3)CC2)c1,4.78,
CN(C)/C=C1\C=C(c2ccccc2)OC1=O,,22.4 µM (active)
C=C(C)C(=O)O[C@H]1C/C(C)=C\C(=O)/C=C(\C)[C@H](O)[C@@H]2OC(=O)C(=C)[C@@H]21,,3.55 µM (active)
CCCCc1nn2c(=O)cc(COC(=O)c3ccc(NC(=O)c4ccccc4C)cc3)nc2s1,4.45,
CCOCCCNC(=O)c1c(NC(=O)Cc2coc3c(C)c(C)ccc23)sc2c1CCC2,-12.2,
CC(=O)Nc1ccc(N2C(=O)CC(Sc3nccc(C)n3)C2=O)cc1 (stereo not given),-33.9,
CC(=O)Oc1cc2c(C(=O)NCCN3CCOCC3)c(C)oc2c2ccccc12,,25.1 µM (active)
Cc1cccc(OCCCC(=O)Nc2sc3c(c2C(N)=O)CCC(C)C3)c1 (stereo not given),0.261,
O=C(NCC1COc2ccccc2O1)C1(c2ccccc2)CCCC1 (stereo not given),37,
CCS(=O)(=O)c1cc([N+](=O)[O-])c(Sc2ccccc2N)s1,,20 µM (active)
COc1cccc(-n2cc(C(=O)NCc3cccc(Cl)c3)c3ccccc3c2=O)c1,-13.4,
CCOC(=O)c1c(NC(=S)NC(=O)/C=C/c2cccs2)sc(C)c1C,-1.8,
Cc1ccc2oc(C(=O)Nc3ccc(S(=O)(=O)N4CCCCCC4)cc3)cc(=O)c2c1,4.12,
COc1ccc(N2CCN(C(=O)c3c(C)oc4nc(C)nc(N5CCCC5)c34)CC2)cc1,-2.25,
COc1ccc(CCNc2nc(-c3ccc(Cl)cc3)cc(C(F)(F)F)n2)cc1OC,0.381,
Cc1oc(-c2ccccc2F)nc1CN1CCC(C(=O)NCCc2ccc(Cl)cc2)CC1,-0.147,
Cc1cc(NC(=O)CS(=O)(=O)c2cn(C)c3ccccc23)no1,,28.2 µM (active)
Cc1cccc(NC(=O)c2ccc(F)c(S(=O)(=O)N(C)C3CCCCC3)c2)c1,2.07,
COc1ccc(C(=O)N2CCC(c3nc4ccccc4o3)CC2)cc1,0.203,
Cc1ccc(S(=O)(=O)N2CCC(C(=O)N[C@@H](C)C(=O)NCc3ccco3)CC2)cc1,-19.9,
Cc1cc(C)cc(OC(C)C(=O)Nc2nc3c(s2)CCCC3)c1 (stereo not given),5.35,
CCc1nc2cccnc2n1-c1ccc(CC(=O)Nc2c(C)cccc2C)cc1,-0.678,
O=C(NCc1ccco1)c1cnn2c(C(F)(F)F)cc(-c3ccco3)nc12,,50.1 µM (active)
